In PubChem BioAssay AID651650 (Sanford-Burnham Center for Chemical Genomics, 2012):

target: Neuropilin-1 (Homo sapiens) (UniProt O14786); test: NRP-1 b1b2 CendR peptide binding inhibitors, dose response, biochemical, FP and AlphaScreen panel (AID 651650); settings: NRP-1 b1b2 / RPARPAR peptide binding, FP or AlphaScreen; run 1, at 100 µM (top of the series)
Sequence (O14786 whole entry, looked up): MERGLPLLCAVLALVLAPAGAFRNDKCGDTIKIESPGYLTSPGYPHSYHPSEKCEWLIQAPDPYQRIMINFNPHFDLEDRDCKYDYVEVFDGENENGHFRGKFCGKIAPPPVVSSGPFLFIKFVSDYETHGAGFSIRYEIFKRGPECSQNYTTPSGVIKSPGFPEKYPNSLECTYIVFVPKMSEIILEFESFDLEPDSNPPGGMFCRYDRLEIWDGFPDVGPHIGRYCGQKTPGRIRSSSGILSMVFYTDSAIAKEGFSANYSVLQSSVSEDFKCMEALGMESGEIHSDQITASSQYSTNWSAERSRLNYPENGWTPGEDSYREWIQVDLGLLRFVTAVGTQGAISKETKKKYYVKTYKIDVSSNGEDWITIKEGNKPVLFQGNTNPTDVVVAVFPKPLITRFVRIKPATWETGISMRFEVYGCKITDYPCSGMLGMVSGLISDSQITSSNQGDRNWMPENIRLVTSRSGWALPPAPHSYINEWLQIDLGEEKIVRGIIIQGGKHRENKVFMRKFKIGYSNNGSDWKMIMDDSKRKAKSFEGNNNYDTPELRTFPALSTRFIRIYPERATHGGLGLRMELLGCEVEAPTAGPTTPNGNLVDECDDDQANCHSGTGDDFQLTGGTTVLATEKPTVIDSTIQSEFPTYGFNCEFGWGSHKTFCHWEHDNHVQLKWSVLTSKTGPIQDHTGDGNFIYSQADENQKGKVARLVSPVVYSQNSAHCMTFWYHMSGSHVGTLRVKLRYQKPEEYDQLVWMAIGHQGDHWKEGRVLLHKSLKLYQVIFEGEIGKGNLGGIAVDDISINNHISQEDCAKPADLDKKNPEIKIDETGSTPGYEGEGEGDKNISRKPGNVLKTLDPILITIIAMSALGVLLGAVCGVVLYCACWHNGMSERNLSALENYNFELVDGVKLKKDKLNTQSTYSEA

Compound | inhibition [%]
Cc1ccc(S(=O)(=O)NCC(=O)N(c2ccccc2)C(C(=O)NCc2ccccc2)c2ccco2)cc1 (stereo not drawn) | -4.65
Cn1c(=O)c2[nH]c(COc3ccccc3)nc2n(C)c1=O | 16.6
CCOC(=O)c1c(=O)n(O)c2ccc(OC)cc2[n+]1[O-] | -2.72
Cc1ccccc1NC(=O)c1cccc(NC(=O)CCC(=O)O)c1 | 28.1
O=C1CCCN1CCCNc1nc(NCc2cccs2)nc2ccsc12 | 81.3
Cc1nc(SCc2ccc(C(=O)O)cc2)nc2c1CCCC2 | 41.7
Cc1ccc(Cl)cc1N1CCN(C(=O)c2cccc3c(=O)c(C)c(-c4ccccc4)oc23)CC1 | 20.7
O=C1CCN(Cc2ccccc2)S(=O)(=O)c2ccccc21 | 54
COc1ccc(C(=O)N[C@H](C(=O)Nc2nc3c(s2)CCCC3)C(C)C)cc1 | 22.5
Cn1c(SCc2nc3ccccc3s2)nnc1-c1cccs1 | 65.1
FC(F)(F)C1CC(c2cccs2)Nc2ncnn21 (stereo not drawn) | 46
OCC[C@H]1C[C@H](O)[C@@H](O)[C@]2(CCCCO2)O1 | -5.29
CC(Nc1ccc2ccccc2c1)C(=O)N/N=C/c1ccncc1 (stereo not drawn) | 45.8
CCCCC1CCC(C(=O)NC2CCS(=O)(=O)C2)CC1 (stereo not drawn) | 16.6
C=CCN(CC=C)C(=O)C1CC(=O)N(c2ccc(Br)cc2)C1 (stereo not drawn) | -4.22
Cc1nn(-c2ccccc2)c(C)c1C(=O)OCC(=O)Nc1ccccc1 | 20.2
O=C(/C=C/c1ccco1)N/C(=C\c1ccccc1)C(=O)NCCc1nc2ccccc2[nH]1 | 11.8
CC(=O)Nc1cc(F)c2c(c1F)Cc1cc(F)ccc1-2 | 64
COC(=O)c1cccc(NC(=S)NCCC2=CCCCC2)c1 | 4.3

Compound | inhibition [%]
NC(N)=NCCC[C@H](NC(=O)OCc1ccccc1)C(=O)O | 17.2
Cc1ccsc1C(=O)N1CCCC(CO)(Cc2ccccc2F)C1 (stereo not drawn) | 17.8
O=C(Nc1cccc(S(=O)(=O)N2CCCCC2)c1)c1ccc([N+](=O)[O-])o1 | 52.5
COC(=O)C1=C(C)NC(C)=C(C(=O)OC)C1C(=O)OC(C)C(=O)c1ccccc1 (stereo not drawn) | 12.9
CSc1cccc(CN2CCN(Cc3ccccc3)C(CCO)C2)c1 (stereo not drawn) | 48.8
Cc1cc2c(=O)[nH]cnc2s1 | 13.4
CC(C)C(N)c1csc(NC(=O)Nc2cccc(C(F)(F)F)c2)n1 (stereo not drawn) | 28.7
CC(=O)C(=Cc1ccc(Cl)cc1)C(=O)c1ccccc1 | 27.1
Cc1ccccc1Nc1cc(=O)oc2ccccc12 | 5.19
c1cc(CNc2ccc3c(c2)OCO3)ccn1 | 27.1
COc1ccc(C(=O)N2CCC(C)(C(=O)NS(=O)(=O)C3CC3)C2)cc1F (stereo not drawn) | 12.1
CCN(CC)C(=O)C1CCCN(C(=O)Nc2ccc3nsnc3c2)C1 (stereo not drawn) | 21.5
CC(C)(C)C(=O)c1cnc(Nc2ccccc2)s1 | -10.5
Oc1ccc(-c2nc3ncccn3c2Nc2ccc3c(c2)OCO3)cc1 | 41.8
CC(C)OC(=O)CSc1nnc(-c2ccccn2)n1-c1ccccc1 | -4.4
O=Cc1ccc(-c2ccccc2C(=O)O)o1 | 51.8
CC1CCC(NC(=O)CSc2nncn2C)CC1 (stereo not drawn) | 19.2
CC(C)c1ccc(S(=O)(=O)N2CCN(C(=O)CN3C(=O)c4ccccc4C3=O)CC2)cc1 | 64.7
CCCCCc1c(-c2cccc(Cl)c2)ncn1CCc1ccccc1OC | 51.8
